# Activity calls are given as the source filed them. Unless noted, no stated cut-off is given here; in the data, active means inhibition above about 80%; inactive means the rest.
# Legend:
# [1] = stimulators of nuclear beta-catenin in C2C12, primary screen, imaging, WNT3A-conditioned medium, mouse C2C12, NPC library (AID 1117326; in the data active means nuclear beta-catenin stimulation mostly above about 4.2%, no sharp cut-off; inactive means mostly below about 10%); settings: stronger effect = higher value
# [2] = stimulators of insulin release from INS-1E, primary screen, cell-based, 5 mM glucose, NPC library (AID 1117329;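 active means compound raises insulin release from rat beta cells at 5 mM glucose, no numeric limit stated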); settings: rat INS-1E insulin secretion, at 10 µM, stronger effect = higher value
# [3] = growth inhibition of GSK3B-pretreated HCT116 cells – cell-based, CellTiter-Glo, 0.2 to 20 µM (AID 1117336;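 active means compounds lowering colon cancer cell viability after pretreatment blocking the GSK3B kinase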); settings: HCT116 viability after GSK3B inhibitor, at 20 µM, stronger effect = higher value
# [4] = inhibition of endothelial tube formation, primary screen, imaging, VEGF stimulated, CD31 staining, tube area, NPC library (AID 1117340;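 active means compound that reduces growth-factor-driven endothelial tube area in a mixed cell culture, no cutoff stated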); settings: VEGF-stimulated ADSC/ECFC co-culture, at 10 µM, stronger effect = higher value
# [5] = glucagon-like peptide 1 release enhancers, primary assay, NCI-H716 cell line, NPC library (AID 1117341;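 active means compound raises GLP1 secretion from the human gut endocrine cells, with no numeric limit stated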); settings: NCI-H716 cells, at 10 µM, stronger effect = higher value
# [6] = HCT116 colon cancer cell growth inhibition, primary screen, CellTiter-Glo luminescence, NPC library (AID 1117342;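 active means compounds that lower survival of HCT116 colon cancer cells in the luminescence readout, no numeric limit stated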); settings: at 20 µM (top of the series)
# [7] = CellTiter-Glo luminescent readout of SW480 viability loss, NPC library primary (AID 1117343;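 active means compounds that lower viability of the colon cancer cells in the luminescence readout, with no numeric limit stated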); settings: CellTiter-Glo luminescence; at 20 µM (top of the series) unless noted
# [8] = decreased DLD-1 cellular survival, CellTiter-Glo luminescent readout, NPC compound collection, primary HTS (AID 1117346;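 active means compounds that lower survival of DLD-1 colon cancer cells in the luminescence readout, no cutoff given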); settings: DLD-1 viability, CellTiter-Glo luminescence; at 20 µM (top of the series)
# [9] = differential killing of epithelial or mesenchymal cells, primary screen, imaging, PC-3E GFP, TEM4-18 mCherry, co-culture (AID 1345086;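 active means compounds killing one labelled cell type while sparing the other, by normalised counts and ratio limits, not self-fluorescent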;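 on all read-outs here: cells exposed to compound for 72 h before imaging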;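 on red/green cell ratio (normalised): normalised mesenchymal count divided by normalised epithelial count so high means epithelial killing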); settings: imaging cell counts, at 1 µM; for red/green cell ratio (normalised): actives lie on both sides, counts scaled to control wells, 1 = unselective
# [10] = LFS_MB_P medulloblastoma growth inhibition, cell-based, chromothripsis tumors, cisplatin or BGB combos (AID 1671449); settings: LFS_MB_P medulloblastoma cells;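 further: cells exposed for 96 hours; 0% = vehicle DMSO and 100% = killing by high DMSO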
# [11] = HDN33 neuroblastoma growth inhibition, cell-based, chromothripsis tumors, cisplatin or BGB combos (AID 1671450); settings: HDN33 neuroblastoma cells, stronger effect = higher value;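 further: cells exposed to compound for four days; 0% = vehicle DMSO and 100% = cell killing by high DMSO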
# [12] = ICB984 medulloblastoma cell growth inhibition, synergistic combos for chromothripsis tumors, cisplatin or BGB combos (AID 1671451; call rule not given here;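 further: cells exposed for 96 hours before readout; 0% = vehicle DMSO and 100% = killing by high DMSO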); settings: ICB984 medulloblastoma cells, drug combinations, stronger effect = higher value
# [13] = HTB85 osteosarcoma cell growth inhibition, synergistic combos for chromothripsis tumors, BGB or cisplatin IC20 combos (AID 1671453); settings: HTB85 osteosarcoma cells, drug combinations, stronger effect = higher value;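 further: cells exposed for 96 hours before readout; 0% = vehicle DMSO and 100% = high DMSO killing control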
# [14] = MDA-MB-436 breast carcinoma cell growth inhibition, synergistic combos for chromothripsis tumors, BGB or cisplatin combos (AID 1671458; call rule not given here;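 further: cells exposed for 96 hours; 0% = vehicle DMSO and 100% = killing by high DMSO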); settings: MDA-MB-436 breast carcinoma growth inhibition, drug combinations, stronger effect = higher value
# [15] = sensitizers of A549 cells to miR-34 induction, primary screen, imaging, A549 dox-inducible miR-34, nuclei and caspase counts (AID 1347080;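 active means compounds whose cell count with miR-34 switched on is under 0.7 times the count with it off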); settings: A549 miR-34 inducible, Hoechst nuclei count, 48 h
# [16] = survival rescue of mitochondrial mutant cells in low glucose, primary screen, MELAS cybrids, Rieske KO mouse fibroblasts, CellTiter-Glo (AID 1508586;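 active means mean z-score across replicates of 1.96 or higher in either the MELAS or the Rieske mutant cell line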;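 further: z relative to plate mean and SD of compound and empty wells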)
# [17] = measured here: epithelial PC-3E GFP cell survival
# [18] = measured here: mesenchymal TEM4-18 mCherry cell survival
# [19] = at 0.5 µM, stronger effect = higher value
# [20] = measured here: combination with BGB IC20, at 0.005 µM
# [21] = measured here: combination with BGB IC40, at 0.005 µM
# [22] = measured here: combination with BGB IC40, at 0.05 µM
# [23] = measured here: combination with cisplatin, at 0.5 µM, stronger effect = higher value
# [24] = measured here: combination with cisplatin, at 5 µM, stronger effect = higher value
# [25] = measured here: with BGB IC20 combination, at 0.5 µM
# [26] = measured here: with cisplatin IC20 combination, at 0.5 µM
# [27] = measured here: 5 uM single agent, at 5 µM
# [28] = measured here: with BGB IC20, at 0.5 µM
# [29] = measured here: with BGB IC20, at 5 µM
# [30] = measured here: with cisplatin IC20, at 0.5 µM
# [31] = measured here: with cisplatin IC20, at 5 µM
# [32] = measured here: BGB combination, at 0.5 µM
# [33] = measured here: BGB combination, at 5 µM
# [34] = measured here: cisplatin combination, at 0.5 µM
# [35] = measured here: cisplatin combination, at 5 µM
smiles,measurement,setting,value
CN1CCN(c2c(F)cc3c(=O)c(C(=O)O)cn4c3c2OCN4C)CC1,nuclear beta-catenin stimulation,[1]; at 10 µM,-0.6% (inactive)
same,nuclear beta-catenin stimulation,"[1]; stimulation, at 2 µM",-2.1%
same,insulin secretion stimulation,[2],-0.9% (inactive)
same,viability decrease,[3],7.3% (inactive)
same,tube area decrease,[4],-6.4% (inactive)
same,GLP1 secretion stimulation,[5],-0.1% (inactive)
same,inhibition of viability,[6],1.5% (inactive)
same,viability decrease (inhibition),[7],-15.8% (inactive)
same,viability decrease (inhibition),[8],-5% (inactive)
same,red/green cell ratio (normalised),[9],0.85 (inactive)
same,normalised cell number,[9]; [17],1.17
same,normalised cell number,[9]; [18],1
same,inhibition,[10]; [19],-17.7% (inactive)
same,inhibition,[10]; [20],-16.9%
same,inhibition,[10]; [21],-17.4%
same,inhibition,[10]; [22],-36.9%
same,inhibition,[10]; [23],-51.4%
same,inhibition,[10]; [24],-32.3%
same,inhibition,"[11]; BGB combo, at 5 µM",5.71%
same,inhibition,[11]; at 0.5 µM,-7.25% (inactive)
same,inhibition,"[11]; cisplatin combo, at 5 µM",-1.82%
same,inhibition,[11]; [25],5.2%
same,inhibition,[11]; [26],-12.1%
same,inhibition,"[11]; single agent, at 5 µM",-9.4%
same,inhibition,"[12]; BGB IC20 combo, at 0.005 µM",9.65%
same,inhibition,"[12]; BGB IC40 combo, at 0.005 µM",-1.21%
same,inhibition,"[12]; BGB IC40 combo, at 0.05 µM",1.28%
same,inhibition,[12]; at 0.5 µM,-28.8% (inactive)
same,inhibition,"[12]; cisplatin combo, at 0.05 µM",-1.48%
same,inhibition,"[12]; cisplatin combo, at 0.5 µM",-25.3%
same,inhibition,"[12]; cisplatin combo, at 5 µM",-7.68%
same,inhibition,[12]; [27],-17.3%
same,inhibition,[13]; at 0.5 µM,-12.7% (inactive)
same,inhibition,[13]; [28],-22.2%
same,inhibition,[13]; [29],-21.7%
same,inhibition,[13]; [30],-26.4%
same,inhibition,[13]; [31],-29.4%
same,inhibition,"[13]; single agent, at 5 µM",-8.81%
same,inhibition,[14]; at 0.5 µM,-16.5% (inactive)
same,inhibition,[14]; [32],-13.3%
same,inhibition,[14]; [33],-9.95%
same,inhibition,[14]; [34],-29.6%
same,inhibition,[14]; [35],-33.2%
CNC1CCCN(c2c(F)cc3c(=O)c(C(=O)O)cn(C4CC4)c3c2OC)C1 (configuration not stated),nuclear beta-catenin stimulation,[1]; at 10 µM,-0.1% (inactive)
same,nuclear beta-catenin stimulation,"[1]; stimulation, at 2 µM",0%
same,insulin secretion stimulation,[2],5.75% (inactive)
same,viability decrease,[3],42.9% (inactive)
same,tube area decrease,[4],-9% (inactive)
same,GLP1 secretion stimulation,[5],1.4% (inactive)
same,inhibition of viability,[6],10.1% (inactive)
same,viability decrease (inhibition),[7],6% (inactive)
same,viability decrease (inhibition),[8],-25.9% (inactive)
same,red/green cell ratio (normalised),[9],1.13 (inactive)
same,normalised cell number,[9]; [17],1.05
same,normalised cell number,[9]; [18],1.18
same,fold change,"[15]; stronger effect = lower value, cell number ratio, induced over uninduced",0.938 (inactive)
same,fold change,[15]; measured here: relative caspase fold change +Dox/-Dox,0.74
same,cell count,"[15]; measured here: total cells with miR-34 induction, stronger effect = lower value",8330
same,cell count,[15]; measured here: total cells without miR-34 induction,8880
same,z-score,"[16]; MELAS cybrid survival, CellTiter-Glo 48 h, stronger effect = higher value",-0.145 (inactive)
same,z-score,"[16]; Rieske KO mouse fibroblast survival, CellTiter-Glo 72 h",0.59
same,inhibition,[10]; [19],6.49% (inactive)
same,inhibition,[10]; [20],-28.5%
same,inhibition,[10]; [21],-37.4%
same,inhibition,[10]; [22],-26.1%
same,inhibition,[10]; [23],1.25%
same,inhibition,[10]; [24],-35.3%
same,inhibition,"[11]; BGB combo, at 5 µM",-29.7%
same,inhibition,[11]; at 0.5 µM,-41% (inactive)
same,inhibition,"[11]; cisplatin combo, at 5 µM",-60.5%
same,inhibition,[11]; [25],-39.7%
same,inhibition,[11]; [26],-37.4%
same,inhibition,"[11]; single agent, at 5 µM",-52%
same,inhibition,"[12]; BGB IC20 combo, at 0.005 µM",-26.8%
same,inhibition,"[12]; BGB IC40 combo, at 0.005 µM",-20.1%
same,inhibition,"[12]; BGB IC40 combo, at 0.05 µM",-26.3%
same,inhibition,[12]; at 0.5 µM,-21.9% (inactive)
same,inhibition,"[12]; cisplatin combo, at 0.05 µM",-26.3%
same,inhibition,"[12]; cisplatin combo, at 0.5 µM",-35.1%
same,inhibition,"[12]; cisplatin combo, at 5 µM",-31.2%
same,inhibition,[12]; [27],-13.6%
same,inhibition,[13]; at 0.5 µM,-23.2% (inactive)
same,inhibition,[13]; [28],-35.9%
same,inhibition,[13]; [29],-27.5%
same,inhibition,[13]; [30],-20.5%
same,inhibition,[13]; [31],-18.5%
same,inhibition,"[13]; single agent, at 5 µM",-28.7%
same,inhibition,[14]; at 0.5 µM,-22.5% (inactive)
same,inhibition,[14]; [32],-19.9%
same,inhibition,[14]; [33],-19.5%
same,inhibition,[14]; [34],-36.1%
same,inhibition,[14]; [35],-11.6%

# — PubChem BioAssay
